# In all, about 16,000 compounds went through this assay and about 5,700 (36%) were called active. Another 24% or so got no clear call; they are omitted. The list shows a part of the results. Values without a mark were called inactive. Calls come from the whole dose curve; as a rule, active = well fitted curve in the direction sought with a large enough effect; inconclusive = small, poorly fitted or top-dose-only effect, or effect the other way; inactive = no such curve, though single readings can be large or run the other way.
# Molecular target: Cytochrome P450 1A2 (Homo sapiens) (UniProt P05177)
# Sequence (P05177 whole entry, looked up): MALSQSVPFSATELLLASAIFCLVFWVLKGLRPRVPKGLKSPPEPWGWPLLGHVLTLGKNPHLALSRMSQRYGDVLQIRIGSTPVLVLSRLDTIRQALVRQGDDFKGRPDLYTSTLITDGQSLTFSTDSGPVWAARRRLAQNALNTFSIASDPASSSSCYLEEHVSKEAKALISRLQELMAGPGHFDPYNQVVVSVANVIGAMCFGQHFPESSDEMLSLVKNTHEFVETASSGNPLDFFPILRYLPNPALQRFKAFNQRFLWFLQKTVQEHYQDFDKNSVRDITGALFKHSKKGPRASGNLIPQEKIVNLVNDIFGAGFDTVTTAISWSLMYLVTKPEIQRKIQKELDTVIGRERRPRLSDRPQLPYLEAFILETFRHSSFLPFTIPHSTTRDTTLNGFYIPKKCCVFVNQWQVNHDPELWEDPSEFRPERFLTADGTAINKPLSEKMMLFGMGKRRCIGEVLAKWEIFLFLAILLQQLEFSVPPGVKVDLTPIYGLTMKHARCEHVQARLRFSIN
# Experiment: Cytochrome panel assay with activity outcomes
# Conditions: recombinant CYP, pro-luciferin dealkylation, luminescence, p450-cyp1a2; series mostly up to 57.1 µM; activity, negative = inhibition: at the top concentration
# % is set by controls: 0 for no effect and ±100 for the full control effect.
Structure (SMILES),AC50,"activity, negative = inhibition"
Cc1sc(N/N=C/c2cccnc2)nc1-c1ccccc1,0.0631 µM (active),
COc1ccc(S(=O)(=O)NCCC(=O)NC(C)c2ccccc2)cc1 (stereo unspecified),,-12.5%
Cc1occc1C(=O)NNC(=O)c1ccc(F)cc1,,-12.3%
C[n+]1cn(CC(O)COCc2ccccc2)c2ccccc21 (stereo unspecified),,-13%
COc1cc(C(=O)NC(=S)Nc2ccc(Cl)c(C(=O)O)c2)cc(OC)c1OC,inactive,
N#Cc1cccc(-c2cc(NCc3cccs3)ncn2)c1,0.794 µM (active),
CC1CCC(O)([C@](C)(C(=O)O)c2ccccc2)CC1 (stereo partly specified),,-4.6% [at 11.4 µM]
CC1CN(C2CCN(C(=O)c3cccc(Cl)c3)CC2)CC(C)O1 (stereo unspecified),,-4.5%
Cc1noc(C)c1-c1nccc(NC2CC2)n1,0.1 µM (active),
O=C(O)CCCCn1ccc(=O)[nH]c1=O,,-6.18% [at 11.4 µM]
O=C(C[C@@H]1C=Cc2ccccc2N1C(=O)c1ccccc1)c1ccccc1,,-23.2% [at 2.29 µM]
CC1(C)CC(NC(=O)c2ccc3c(c2)OCO3)CC(C)(C)N1,,-25.9%
CCc1c(C)c(C#N)c2nc3ccccc3n2c1Nc1c(C)n(C)n(-c2ccccc2)c1=O,,-20.2%
CC(C)CCn1c(Oc2ccccc2Cl)nc2c1c(=O)n(C)c(=O)n2C,14.1 µM (active),
COc1ccc(-c2nc3cnc(N(C)C)nc3n(Cc3cccs3)c2=O)cc1,1.58 µM (active),
CC(C)(C)c1ccc(C(=O)c2c[nH]c(C(=O)NCCCn3ccnc3)c2)cc1,5.62 µM (active),
CCOC(=O)c1nc(N)sc1C(=O)OCC,7.08 µM (active),
C[C@H](O)C(=O)C1=Nc2c(nc(N)[nH]c2=O)NC1,,-9.29%
CC(C)CCn1nnnc1C(c1ccc(F)cc1)N1CCN(C(=O)c2ccco2)CC1 (stereo unspecified),,-26.7%
Cc1cccc2c1OCC/C2=N\NC(=O)COc1ccccc1Cl,0.891 µM (active),
CN(C)CCn1c(CO)nc2c1c(=O)n(C)c(=O)n2C,,-6.02% [at 11.4 µM]
Cc1ccc(S(=O)(=O)N2CCN(C(=O)C3COc4ccccc4O3)CC2)cc1C (stereo unspecified),,-49%
CC(=O)N1CCC2(CCN(Cc3ccncc3)CC2)CC1,,-11.1%

Structure (SMILES),AC50,"activity, negative = inhibition"
O=c1c(-c2cccs2)nc2cncnc2n1-c1ccccc1,12.6 µM (active),
COCOc1cc(OC)ccc1C(=O)/C=C\c1ccc2c(c1)OCO2,,-3.69% [at 11.4 µM]
CC1(C)C(=O)C(c2ccccc2)=C2CN3C(=O)N(CCc4ccccc4)C(=O)C3(Cc3ccc(C(F)(F)F)cc3)C=C21 (stereo unspecified),,-12.9%
CC(=O)OC1COC(N2CCc3cc([N+](=O)[O-])ccc32)C(OC(C)=O)C1OC(C)=O (stereo unspecified),,0.819%
Cc1c2cnccc2c(C)c2c1c1ccccc1n2CCOC(=O)c1ccccc1,0.0794 µM (active),
CN(Cc1ccco1)c1cc(-c2ccc3c(c2)OCO3)ncn1,0.501 µM (active),
NC(N)=N/N=C(/c1ccccc1)c1ccc(O)cc1O,3.16 µM (active),
N#CCCn1c(=O)c(-c2cccc(C#N)c2)nc2cnc(Oc3cccc(Cl)c3)nc21,,-17.1%
O=C(c1csnn1)N1CCC2(CC1)CN(c1ccccc1)C2,,-11.9%
C/C(CCN1CCCCc2nc(C)c(C)cc21)=N\O[C@@H](C)CN1CCCc2nc(C)c(C)cc21,,-40.3% [at 11.4 µM]
COc1ccc(NC(=S)Nc2ncccc2C)c(OC)c1,1.12 µM (active),
O=C(c1cc(C(F)(F)F)cc(C(F)(F)F)c1)N1CCC2(CCN(Cc3nccs3)CC2)CC1,,-7.63%
CCc1nn(C)c(-c2n[nH]c(=S)n2N)c1Cl,,-0.733%
Cc1c(OC(=O)c2ccc([N+](=O)[O-])cc2)c2c(c[n+]1C)COC(C)(C)OC2,17.8 µM (active),
Nc1ccccc1S(N)(=O)=O,,-0.711% [at 25.6 µM]
Cc1cccc(C)c1NC(=O)C(c1ccccc1)N1CCC1=O (stereo unspecified),,-1.16%
CSc1ccc(NC(=O)Nc2cc(C)ccn2)cc1,0.501 µM (active),
CC1Cc2ccccc2N1Cc1nc2cc(C(F)(F)F)ccc2c(=O)[nH]1 (stereo unspecified),3.55 µM (active),
COC(=O)[C@@]1(Cc2ccc(F)cc2)[C@H]2c3cc(C(=O)N4CCCC4)n(CCCNc4ncc(C(F)(F)F)cc4Cl)c3C[C@H]2CN1C(=O)c1ccccc1,,-11.6%
COc1ccc(C(=O)Nc2ccc(F)cc2F)cc1OC,14.1 µM (active),
O=C(c1ccncc1)N1CCC2(CCCN(Cc3ccccc3)C2)CC1,,-3.49%
O=C(O)c1cccnc1C(=O)O,,-5.13%
O=C1Nc2ccccc2C1=Nc1ccc(S(=O)(=O)Nc2nccs2)cc1,,-18.2% [at 11.4 µM]

Structure (SMILES),AC50,"activity, negative = inhibition"
O=C(NCCCN1CCOCC1)c1cc(C(=O)C2CC2)c[nH]1,17.8 µM (active),
CCCn1c(-c2cccs2)nc2nc3ccccc3nc21,1.78 µM (active),
COc1ccc(-c2noc(N(C)CC(=O)Nc3cccc(C(F)(F)F)c3)n2)cc1,5.01 µM (active),
CCCNC(=O)OC[C@H]1O[C@@H](CCO/N=C\[C@@H](NS(=O)(=O)c2ccc(C)cc2)[C@H](C)/C=C\CC(=O)OC)C=C[C@@H]1Oc1ccc(OC)cc1,,2.17% [at 11.4 µM]
C/C(=N\NC(=O)c1cccc(Cl)c1)c1cccc(NC(=O)C(C)C)c1,5.01 µM (active),
Cc1cnc(CNc2ncncc2-c2ccccc2C#N)cn1,0.251 µM (active),
CC(C)CO/N=C1/C[C@@H](O)[C@@H](O)[C@@H]2[C@H]3C(=O)N(c4ccc(F)cc4F)C(=O)[C@@H]3CC[C@H]12,,0.352% [at 11.4 µM]
CO[C@@H]1/C=C\O[C@@]2(C)Oc3c(C)c(O)c4c(c3C2=O)C(=N[C@H]2CC[C@H](O)O[C@@H]2C)C=C(NC(=O)/C(C)=C\C(=O)[C@@H]2C[C@@H]2[C@@H](O)[C@H](C)[C@@H](O)[C@H](C)[C@H](OC(C)=O)[C@@H]1C)C4=O,,-9.54% [at 11.4 µM]
O=C(O)c1ccccc1-c1ccccc1C(=O)Nc1ccccc1,,-5.42%
CC(C)(C)c1ccc(OC(=O)Nc2ccc(O)c(C(=O)O)c2)cc1,,6.5% [at 2.29 µM]
CCCN(CC1CC1)c1nc(C)nc(Nc2c(Cl)cc(Cl)cc2Cl)c1Cl,,-15.7%
Nc1nc(SCc2ccccc2[N+](=O)[O-])c2[nH]cnc2n1,5.01 µM (active),
O=C1C[C@@H](O)[C@@H](O)[C@@H]2[C@H]3C(=O)N(c4ccc(F)cc4F)C(=O)[C@@H]3CC[C@H]12,,8.95% [at 11.4 µM]
COc1ccc(N2C(=O)NC3CC2(C)Oc2ccccc23)cc1OC (stereo unspecified),,-28.6%
CN1CCC2(CC1)CCN(C(=O)c1cc(C(F)(F)F)cc(C(F)(F)F)c1)CC2,,-5.41%
CC(Oc1ccc(Cl)cc1Cl)C(=O)/C=C/N(C)C (stereo unspecified),7.08 µM (active),
Cc1nn(-c2ccc(Cl)cc2)c2sc(C(=O)c3c(N)n(C)c(=O)n(C)c3=O)cc12,,-17.7%
CC(=O)N[C@@H](c1ccccc1)[C@]1(C)C[C@H]1[C@@H](C)C(=O)Nc1ccc2ccccc2c1,12.6 µM (active),
Cc1cc(N2C(=O)C(O)=C(C(=O)c3ccco3)C2c2ccc(O)cc2)no1 (stereo unspecified),,-3.33%
COc1ccc(C2Nc3ccccc3C(=O)N2Cc2ccco2)cc1COc1ccc([N+](=O)[O-])cc1 (stereo unspecified),,-16.8%
Cc1cnc(CNc2ncncc2-c2ccoc2)cn1,12.6 µM (active),
CCS(=O)(=O)N1CCC(C(=O)NCCN2CCN(Cc3ccccc3)CC2)CC1,,-25.8%
O=C(O)CC[C@@]1(c2ccccc2)NC(=O)NC1=O,,-11.4% [at 11.4 µM]

Structure (SMILES),AC50,"activity, negative = inhibition"
Cc1ccccc1Cn1cc(NC(=O)CSc2nc3c(c(C(F)(F)F)n2)CCc2ccccc2-3)cn1,7.08 µM (active),
COc1ccc(C(=O)Nc2ccc3c(c2)nc(CN2CCN(C(C)=O)CC2)n3C)cc1,,-4.28%
COc1ccccc1CNc1cc(-c2cccc(NS(C)(=O)=O)c2)ncn1,15.8 µM (active),
Nc1c(-c2cccs2)cnn1-c1nc(-c2ccc(Cl)cc2Cl)cs1,1.26 µM (active),
CC1=C(C(=O)OCc2ccccc2)C(c2ccccc2)NC(=O)N1CCCCCC(=O)O (stereo unspecified),20 µM (active),
CCOC(=O)C1=C(N)Oc2ccc(Br)cc2[C@@H]1[C@@H](C#N)C(=O)OCC,0.251 µM (active),
CC(=O)[C@@H]1CC[C@@H]2[C@@H]3C[C@H](C)C4=CC(=O)CC[C@@]4(C)[C@H]3[C@H](O)C[C@]21C,,-9.89% [at 25.6 µM]
Cc1cccc(CNc2ccnc(-c3ccccc3CN(C)C)n2)c1,3.16 µM (active),
COc1cc(C)nc(N2CCCC(C(=O)Nc3cc(Cl)ccc3OC)C2)n1 (stereo unspecified),3.55 µM (active),
Cc1cc(NC(=O)Nc2ccc3c(ccn3C)c2)sn1,5.01 µM (active),
Cc1cc(N2CCOCC2)ncc1[N+](=O)[O-],10 µM (active),
O=C(O)c1ccccc1C1c2ccccc2Oc2ccccc21,,-20.4% [at 2.29 µM]
COc1cccc(Nc2ncc3ncc(=O)n(Cc4cccs4)c3n2)c1,1.58 µM (active),
COc1ccc([C@@H]2Sc3ccccc3N(CCN(C)C)C(=O)[C@@H]2OC(C)=O)cc1,,-20.6%
COc1ccccc1CNc1ncncc1-c1ccoc1,1.26 µM (active),
CC(C)CNC(=O)c1ccc(COc2ccc(Cl)cc2Cl)o1,14.1 µM (active),
CNc1cc(OC)c(C(=O)N[C@@H]2CCN(Cc3ccccc3)[C@H]2C)cc1Cl,31.6 µM (active),
Clc1ccccc1-c1nccc(NCc2ccccc2)n1,3.16 µM (active),
CN1CC[C@@]2(CCCN(C(=O)c3cc(C(F)(F)F)cc(C(F)(F)F)c3)C2)C1,,-5.26%
CCS(=O)(=O)N1CCC(C(=O)NCc2cccnc2)CC1,,-1.47%
Cc1ccc(C(=O)COC(=O)CNC(=O)C(c2ccccc2)c2ccccc2)cc1[N+](=O)[O-],,-16.2%
CC(C)Nc1cc(C(F)(F)F)nc(-c2ccccn2)n1,1.58 µM (active),
